Reference: PubChem BioAssay (NCATS)
Records with an inconclusive call do not appear. Entries that show only a call come without a potency. Values without a mark were called inactive. Activity calls are given as the source filed them. Calls come from the whole dose curve; as a rule, active = well fitted curve in the direction sought with a large enough effect; inconclusive = small, poorly fitted or top-dose-only effect, or another doubt; inactive = no such curve, though single readings can be large; an effect the other way counts as inactive or inconclusive.

Columns and labels:
[1] = target: Rap guanine nucleotide exchange factor 3 (Homo sapiens) (UniProt O95398); test: Confirmatory qHTS for antagonist of cAMP-regulated guanine nucleotide exchange factor 3 (EPAC1) (AID 1645880); conditions: EPAC1 Rap1B-BODIPY-GDP exchange, fluorescence; activity, negative = inhibition: at 115 µM (top of the series); note: nearly all actives have a fitted effect of over 55% in size; note: potency is the fitted concentration of half-maximal effect
In short: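 Released BODIPY-GDP fluoresces less than Rap1-bound BODIPY-GDP; the signal is followed at 480/540 nm at 5-min intervals over 30 min, after 5 min at room temperature. Reactions contain 100 nM EPAC1, 250 nM RAP1B-BODIPY-GDP and 50 uM GDP; results are normalized to ATA and DMSO.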

[2] = target: Rap guanine nucleotide exchange factor 3 (Homo sapiens) (UniProt O95398); test: Confirmatory qHTS for agonist of cAMP-regulated guanine nucleotide exchange factor 3 (EPAC1) (AID 1645881);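 note: EPAC1 catalysed release of BODIPY-GDP from Rap1B seen as fluorescence loss; nearly all actives have a fitted effect of over 75% in size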
[3] = target: Rap guanine nucleotide exchange factor 3 (Homo sapiens) (UniProt O95398); test: Counterscreen qHTS for agonist of cAMP-regulated guanine nucleotide exchange factor 3 (EPAC1) (AID 1645889); note: nearly all actives have a fitted effect of over 40% in size; note: potency is the fitted concentration of half-maximal effect
In short: (§1)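 Rap1B-BODIPY-GDP 250 nM + GDP 50 uM; cpds 7-pt, final 9.74 nM–152 uM (activator mode) or from 7.32 nM upwards (inhibitor mode); RT; FI 480/540 nm at 5 and 30 min, then ± cAMP, reread.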

[4] = target: Rap guanine nucleotide exchange factor 4 (Homo sapiens) (UniProt Q8WZA2); test: Confirmatory qHTS for agonist of cAMP-regulated guanine nucleotide exchange factor 4 (EPAC2) (AID 1645884);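 note: nucleotide exchange releases bodipy-GDP from Rap1 and this lowers its fluorescence; nearly all actives have a fitted effect of over 65% in size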; note: potency is the fitted concentration of half-maximal effect
[5] = target: Rap guanine nucleotide exchange factor 4 (Homo sapiens) (UniProt Q8WZA2); test: Confirmatory qHTS for antagonist of cAMP-regulated guanine nucleotide exchange factor 4 (EPAC2) (AID 1645885); note: nearly all actives have a fitted effect of over 25% in size; note: potency is the fitted concentration of half-maximal effect
[6] = target: Rap guanine nucleotide exchange factor 3 (Homo sapiens) (UniProt O95398); test: Counterscreen qHTS for antagonist of cAMP-regulated guanine nucleotide exchange factor 3 (EPAC1) (AID 1645888)
In short: as §1

Chain of Rap guanine nucleotide exchange factor 3 (Homo sapiens) (O95398 whole entry, looked up): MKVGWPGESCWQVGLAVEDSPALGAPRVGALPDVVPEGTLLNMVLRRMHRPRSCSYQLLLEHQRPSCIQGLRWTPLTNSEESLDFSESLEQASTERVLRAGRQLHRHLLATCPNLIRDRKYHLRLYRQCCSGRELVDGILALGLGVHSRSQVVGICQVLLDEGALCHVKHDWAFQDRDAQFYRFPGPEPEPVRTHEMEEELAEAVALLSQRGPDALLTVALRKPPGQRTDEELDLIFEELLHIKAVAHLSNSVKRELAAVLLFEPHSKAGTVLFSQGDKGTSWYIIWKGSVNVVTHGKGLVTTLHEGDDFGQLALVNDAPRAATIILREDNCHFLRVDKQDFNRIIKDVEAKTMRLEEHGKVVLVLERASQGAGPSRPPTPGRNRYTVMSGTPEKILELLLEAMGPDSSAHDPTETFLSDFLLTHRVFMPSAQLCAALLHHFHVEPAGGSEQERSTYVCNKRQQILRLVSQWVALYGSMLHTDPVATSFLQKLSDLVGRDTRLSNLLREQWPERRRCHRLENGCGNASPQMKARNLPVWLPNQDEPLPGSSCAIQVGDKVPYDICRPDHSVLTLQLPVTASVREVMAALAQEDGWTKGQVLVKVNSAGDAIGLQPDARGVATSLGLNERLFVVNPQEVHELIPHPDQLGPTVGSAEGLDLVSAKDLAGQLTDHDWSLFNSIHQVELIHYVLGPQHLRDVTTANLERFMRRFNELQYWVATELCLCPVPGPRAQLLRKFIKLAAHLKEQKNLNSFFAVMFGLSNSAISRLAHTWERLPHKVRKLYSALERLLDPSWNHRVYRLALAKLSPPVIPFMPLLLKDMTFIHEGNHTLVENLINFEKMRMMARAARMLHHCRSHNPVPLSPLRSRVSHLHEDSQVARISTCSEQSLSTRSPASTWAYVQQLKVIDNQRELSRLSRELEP
Chain of Rap guanine nucleotide exchange factor 4 (Homo sapiens) (Q8WZA2 whole entry, looked up): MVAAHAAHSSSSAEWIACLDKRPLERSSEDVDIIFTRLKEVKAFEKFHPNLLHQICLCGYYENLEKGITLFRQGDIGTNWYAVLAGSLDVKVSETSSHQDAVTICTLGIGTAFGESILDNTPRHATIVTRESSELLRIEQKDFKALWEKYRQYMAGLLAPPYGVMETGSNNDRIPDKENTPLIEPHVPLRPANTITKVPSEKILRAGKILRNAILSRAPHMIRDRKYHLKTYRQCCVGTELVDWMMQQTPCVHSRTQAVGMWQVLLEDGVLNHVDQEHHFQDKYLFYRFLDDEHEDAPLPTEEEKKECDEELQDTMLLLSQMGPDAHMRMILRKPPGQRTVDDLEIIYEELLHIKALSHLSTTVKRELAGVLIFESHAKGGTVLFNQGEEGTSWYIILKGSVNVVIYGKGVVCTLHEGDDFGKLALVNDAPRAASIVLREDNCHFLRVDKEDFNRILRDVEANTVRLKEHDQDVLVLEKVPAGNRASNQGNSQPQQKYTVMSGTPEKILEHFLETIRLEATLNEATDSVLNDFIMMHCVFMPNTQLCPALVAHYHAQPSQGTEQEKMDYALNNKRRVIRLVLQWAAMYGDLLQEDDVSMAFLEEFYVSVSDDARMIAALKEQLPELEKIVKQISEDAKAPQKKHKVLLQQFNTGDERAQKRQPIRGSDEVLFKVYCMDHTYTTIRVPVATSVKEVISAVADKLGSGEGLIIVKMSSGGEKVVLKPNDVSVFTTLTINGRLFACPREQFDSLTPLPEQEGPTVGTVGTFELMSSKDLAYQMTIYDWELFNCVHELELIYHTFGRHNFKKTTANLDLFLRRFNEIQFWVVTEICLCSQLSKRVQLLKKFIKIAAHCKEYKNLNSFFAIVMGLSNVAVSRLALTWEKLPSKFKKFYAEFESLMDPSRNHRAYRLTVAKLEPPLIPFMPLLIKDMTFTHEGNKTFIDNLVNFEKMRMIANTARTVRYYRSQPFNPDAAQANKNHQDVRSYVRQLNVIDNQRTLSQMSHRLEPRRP

Structure (SMILES)	Potency [1]	Potency [2]	Potency [3]	activation [4]	Potency [5]	activity change, negative = inhibition [6]	Potency [4]	Potency [6]
Cc1ccc(S(=O)(=O)N2[C@@H](c3ccc(C(C)(C)C)cc3)C(C(=O)O)=CC[C@H]2c2ccc(Cl)cc2)cc1	33.8 µM (active)	inactive	inactive					
CCOc1ccc(NC(=O)/C(C#N)=C/c2ccc(N3CCCC3)c(C)c2)cc1	inactive			3.1% [at 17.1 µM, percent relative to cAMP agonist control]	inactive	15.4% [at 30.8 µM]		
COC(=O)c1cc(C(=O)c2ccc(Cl)cc2)n2c(=O)/c(=C\N(C)C)sc12	inactive				inactive		100 µM (active)	
COc1ccc(OC)c(NC(=S)N2c3ccccc3CC2C)c1 (configuration not stated)	inactive			12.4% [at 17.1 µM, percent relative to cAMP agonist control]	inactive	-17.1% [at 30.8 µM]		
COC(=O)c1ccc2nc(-c3ccccc3)c(Cc3cccc(F)c3)n2c1	inactive			4.96% [at 17.1 µM, percent relative to cAMP agonist control]	inactive	10% [at 30.8 µM]		
Cc1ccc(NC(=O)c2sc3nc(-c4cc5ccccc5oc4=O)[nH]c(=O)c3c2C)c(C)c1	inactive				inactive		inactive	inactive
CNC(=O)N(C1=NCC(C)(C)S1)c1ccc(F)c(Cl)c1	inactive				inactive		inactive	inactive
COc1ccc(NC(=O)c2c(-c3ccccc3)c(-c3ccccc3)nn(C)c2=O)c(OC)c1	inactive				inactive		inactive	inactive
CC(/C=C/c1ccc(N(C)C)cc1)=N\N=C1\NC(=O)CC(C(=O)Nc2ccccc2)S1 (configuration not stated)	inactive			10% [at 17.1 µM, percent relative to cAMP agonist control]	inactive	-3.02% [at 30.8 µM]		
Cc1cccc(C(C)C)c1-n1nnnc1-c1ccccc1	inactive			6.22% [at 17.1 µM, percent relative to cAMP agonist control]	3.01 µM (active)	-11.8% [at 30.8 µM]		
CCOC(=O)N1CCc2c(sc3c2c(=O)n(-c2ccc(F)cc2)c(=O)n3CC(=O)c2ccc(Cl)cc2)C1	inactive				inactive		inactive	inactive
COC(=O)c1cc2sc(Cl)cc2n1Cc1cc(C)ccc1C	inactive				inactive		inactive	inactive
Nc1ccccc1Oc1ccc2ccccc2c1	inactive				inactive		inactive	inactive
CCc1cccc(CC)c1N1C(=O)C2=C(SCCCS2)C1=O	inactive				inactive		112 µM (active)	inactive
O=C(O)c1ccccc1NS(=O)(=O)c1ccc(NN=Cc2cccc(Cl)c2)c([N+](=O)[O-])c1	75.7 µM (active)				inactive		inactive	inactive
CN(C)c1ccc(/C=C(\C#N)C(=O)c2ccccc2)cc1	inactive			17.4% [at 17.1 µM, percent relative to cAMP agonist control]	inactive	15.5% [at 30.8 µM]		
COc1ccc(N=Cc2c(O)ccc3ccccc23)cc1	inactive			6.9% [at 17.1 µM, percent relative to cAMP agonist control]	inactive	17.7% [at 30.8 µM]		
COC(=O)c1c(C)c2c(C)cc3ccccn3c-2c1C(=O)OC	inactive			10.6% [at 17.1 µM, percent relative to cAMP agonist control]	inactive	9.53% [at 30.8 µM]		
COc1ccc(-c2ncccc2OC(=O)C23CC4CC(CC(C4)C2)C3)cc1OC	inactive			1.83% [at 17.1 µM, percent relative to cAMP agonist control]	inactive	-6.96% [at 30.8 µM]		
COc1cccc(-n2c(SCC(=O)Nc3ccc(F)cc3F)nc3c([nH]c4ccccc43)c2=O)c1	inactive				inactive		inactive	inactive
O=c1[nH]c2ccccc2nc1/C=C(\O)c1cccs1	inactive			1.73% [at 17.1 µM, percent relative to cAMP agonist control]	inactive	-7.08% [at 30.8 µM]		
CCc1ccc(NC(=O)/C(C#N)=C/c2cc3ccc(C)cc3nc2N2CCOCC2)cc1	inactive			0% [at 17.1 µM, percent relative to cAMP agonist control]	inactive	-18.1% [at 30.8 µM]		
N=C1SC(c2ccccc2)C(=O)N1c1ncc(Cc2ccccc2Cl)s1 (configuration not stated)	inactive				inactive		inactive	inactive
COC(=O)c1cc2oc(C)cc2n1Cc1cc(C)ccc1C	inactive				inactive		inactive	inactive
CCOc1cc(/C=N/NC(=O)c2ccc(-c3csc(Nc4ccc(C)cc4)n3)cc2)ccc1OCC(=O)O	23.9 µM (active)				inactive		inactive	inactive

Structure (SMILES)	Potency [1]	Potency [2]	Potency [3]	activation [4]	Potency [5]	activity change, negative = inhibition [6]	Potency [4]	Potency [6]
O=C(N/N=C/c1cc(Cl)cc([N+](=O)[O-])c1O)NC12CC3CC(CC(C3)C1)C2	10.7 µM (active)				inactive		inactive	inactive
Cc1ccc(Nc2cc(C)nc3c(C)ccc([N+](=O)[O-])c23)cc1	inactive			6.25% [at 17.1 µM, percent relative to cAMP agonist control]	inactive	4.53% [at 30.8 µM]		
O=C1c2cccc3c(N4CCCCC4)ccc(c23)C(=O)N1c1ccccc1O	inactive			13.2% [at 17.1 µM, percent relative to cAMP agonist control]	inactive	-4.8% [at 30.8 µM]		
CC1CCN(c2ccc3c(c2)S(=O)(=O)c2cccc(C(=O)NCc4cccc(F)c4)c2C3=O)CC1	inactive				inactive		112 µM (active)	inactive
CC(OC(=O)/C(C#N)=C/c1ccc(N(C)C)cc1)C(=O)N(C)Cc1ccccc1 (configuration not stated)	inactive			3.68% [at 17.1 µM, percent relative to cAMP agonist control]	inactive	-0.358% [at 30.8 µM]		
Cc1ccc2cccc(OC(=O)c3c(F)cccc3Cl)c2n1	inactive				inactive		inactive	inactive
CN1CCS/C1=C\C=C1/SC(=S)N(CC(=O)O)C1=O	inactive				inactive		79.4 µM (active)	inactive
COC(=O)CC(NC(=S)NC(=O)c1ccccc1)c1ccc(Br)cc1 (configuration not stated)	inactive				inactive		inactive	inactive
C=CCN1C(=O)c2cccc3c(N4CCCCC4)ccc(c23)C1=O	inactive				inactive		112 µM (active)	inactive
COc1ccc(OC)c(/C=C/c2nc3ccccc3[nH]c2=O)c1	inactive				75.7 µM (active)		100 µM (active)	inactive
COC(=O)C1=CN(C(C)c2ccccc2)C=C(C(=O)OC)C1c1cc(OC)c(OC)c(OC)c1 (configuration not stated)	inactive				26.9 µM (active)		inactive	inactive
CCOC(=O)/C(C#N)=C/c1ccc(N2CCN(Cc3ccccc3)CC2)cc1	inactive			10.3% [at 17.1 µM, percent relative to cAMP agonist control]	inactive	16.8% [at 30.8 µM]		
COc1ccc(/C(O)=C/c2nc3ccccc3n(-c3ccccc3)c2=O)cc1	inactive				75.7 µM (active)		100 µM (active)	inactive
COc1ccccc1C(=O)NNC(=O)CCCN1C(=O)/C(=C/c2cccs2)SC1=S	inactive			1.7% [at 17.1 µM, percent relative to cAMP agonist control]	inactive	10.7% [at 30.8 µM]		
Nc1c(C(=O)C2CC2)sc2nc(-c3cccs3)cc(C(F)(F)F)c12	inactive				75.7 µM (active)		100 µM (active)	inactive
O=C(NN=Cc1c(O)ccc2ccccc12)c1ccncc1	inactive			6.24% [at 17.1 µM, percent relative to cAMP agonist control]	inactive	4.58% [at 30.8 µM]		
O=C1CCC2CN3CCc4c([nH]c5ccccc45)C3CC2C1 (configuration not stated)	inactive			-5.59% [at 17.1 µM, percent relative to cAMP agonist control]	inactive	2.15% [at 30.8 µM]		
O=C1/C(=C/C=C/c2ccccc2)Oc2c1ccc(O)c2CN1CCN(CCO)CC1	inactive			17.5% [at 17.1 µM, percent relative to cAMP agonist control]	inactive	31.1% [at 30.8 µM]		
COc1ccc(C(=O)/C=C/c2ccc(N(C)C)cc2)c(OC)c1	inactive				inactive		inactive	inactive
CCOc1ccc(CCN2C(=O)C(=O)N([C@@H](CC(C)C)CN3CCC[C@@H]3CN3C(=O)C(=O)NC[C@@H]3Cc3ccccc3)C[C@@H]2CC(C)C)cc1	inactive				0.0953 µM (active)		inactive	inactive
O=C(Cc1nc2ccccc2[nH]c1=O)c1ccccc1	inactive		inactive		inactive		100 µM (active)	inactive
O=C(N=c1ccn(-c2nc3ccccc3nc2NS(=O)(=O)c2ccccc2)cc1)c1ccccc1Cl	inactive		79.4 µM (active)		75.7 µM (active)		89.1 µM (active)	inactive
N=C1/C(=C\c2coc3ccc(O)cc3c2=O)C(=O)N=C2SC=CN12	inactive		44.7 µM (active)		inactive		112 µM (active)	inactive
CCN(CC)C(=O)c1ccc(/C=C/c2c[nH]c3ccccc23)[n+](C)c1	inactive		15.8 µM (active)	6.96% [at 17.1 µM, percent relative to cAMP agonist control]	inactive	70% [at 30.8 µM]		
CN(C)c1ccc(C(=O)/C=C/c2ccc(Br)cc2)cc1	inactive				inactive		112 µM (active)	inactive
